Hits are enriched below; roughly 1.3% of the tested compounds scored in any of these assays.
BJeLR viability = MLPCN primary cell-based screen for lethality selective to Ras in HRASV12 cells. BJeLR (HRASV12) viability, CellTiter-Glo ATP luminescence, 48 h. inhibition, % (concentration not given with the values). hit rate 0.17% among 300,000. AID 1554, 2009; in the data active = inhibition above about 50%
SARS 3CLpro inh = SARS-CoV 3CLpro protease inhibitors, primary screen, biochemical, quenched FRET; inhibition, % at 6 µM; recombinant SARS-CoV 3CLpro, quenched FRET peptide cleavage; AID 1706, 2009; Replicase polyprotein 1ab (Severe acute respiratory syndrome coronavirus), P0C6X7; hit rate 0.14% among 290,000; in the data active = inhibition above about 12%
RN4220 kill = growth inhibition of S. aureus RN4220, primary screen, OD600. 16 h. inhibition, % (no concentration beside the values). hit rate 0.33% among 330,000; in the data active = inhibition above about 85%
PfHsp40 yeast = rescue of yeast from PfHsp40 toxicity, primary screen, S. cerevisiae, ATP luminescence; S. cerevisiae expressing PfHsp40, growth rescue; AID 504582, 2011; growth rescue, % at 12.5 µM; hit rate 0.68% among 340,000; in the data active = growth rescue above about 28%, passing the limit was not always enough;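 note: yeast W303a lacking pdr1 and pdr3 grown in galactose medium; growth measured after three days at 30 °C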
ugtP null kill = growth inhibition of ugtP-null S. aureus, primary screen, RN4220 ugtP deletion, OD600 | 16 h | AID 1259309, 2017 | growth inhibition, % (concentration not given with the values) | hit rate 0.54% among 330,000; in the data active = growth inhibition above about 68%
A number is an active result.

`COc1ccc(CN2CCNC(=O)C2CC(=O)NCCC2=CCCCC2)c(F)c1` (stereo unspecified) gave BJeLR viability inactive, SARS 3CLpro inh inactive, RN4220 kill inactive, PfHsp40 yeast inactive and ugtP null kill inactive.
COC(=O)c1cccc(COC(=O)c2cccnc2SC)c1 was read as BJeLR viability inactive, SARS 3CLpro inh inactive, RN4220 kill inactive, PfHsp40 yeast inactive and ugtP null kill inactive.
O=C1c2ccccc2-c2cccc(NS(=O)(=O)c3ccc(C(F)(F)F)cc3)c21 was read as BJeLR viability inactive, SARS 3CLpro inh inactive, RN4220 kill 96.7, PfHsp40 yeast inactive and ugtP null kill 97.4.
For Cc1ccc(C(=O)CC(=O)c2ccccc2C)c(O)c1 the results were BJeLR viability inactive, SARS 3CLpro inh inactive, RN4220 kill inactive, PfHsp40 yeast inactive and ugtP null kill 87.
Screening Cc1ccc(C(C)C)c(OCc2nc(-c3nonc3N)no2)c1 returned BJeLR viability inactive, SARS 3CLpro inh inactive, RN4220 kill inactive, PfHsp40 yeast inactive and ugtP null kill inactive.
For O=C(NCc1cccnc1)c1cc(S(=O)(=O)N2CCCC2)c(Cl)cc1Cl the results were BJeLR viability inactive, SARS 3CLpro inh inactive, RN4220 kill inactive, PfHsp40 yeast inactive and ugtP null kill inactive.
For CCN(C(=O)CN1CCCCC1C)c1c(N)n(Cc2ccccc2)c(=O)[nH]c1=O (stereo unspecified) the results were RN4220 kill inactive, PfHsp40 yeast inactive and ugtP null kill inactive.
`CCCCOc1ccc(CN=C(N)N)cc1Cl` gave BJeLR viability inactive, SARS 3CLpro inh inactive, RN4220 kill inactive, PfHsp40 yeast inactive and ugtP null kill 100.
`COc1ccc(/C=C\C(=O)c2c(O)ccc3c(C)cc(=O)oc23)cc1` gave BJeLR viability inactive, SARS 3CLpro inh inactive, RN4220 kill inactive, PfHsp40 yeast inactive and ugtP null kill 87.1.
Screening O=C(O)c1cccc(N/N=C/c2cc(Br)cc(Br)c2O)c1 returned BJeLR viability inactive, SARS 3CLpro inh inactive and PfHsp40 yeast inactive.
`Cc1ccc(NC2(c3nnnn3-c3c(C)cccc3C)CCCCC2)cc1` gave BJeLR viability inactive, SARS 3CLpro inh inactive, RN4220 kill inactive, PfHsp40 yeast 65.8 and ugtP null kill inactive.
Screening Nc1nnn(Cc2ccccc2)n1 returned BJeLR viability inactive, SARS 3CLpro inh inactive, RN4220 kill inactive, PfHsp40 yeast inactive and ugtP null kill inactive.
For O=C(CN1C(=O)S/C(=C\c2cccs2)C1=O)Nc1ccc(C(=O)O)c(O)c1 the results were BJeLR viability inactive, SARS 3CLpro inh 13.5, RN4220 kill inactive, PfHsp40 yeast inactive and ugtP null kill inactive.
For O=C(N[C@H](Cc1ccc(Cl)cc1)C(=O)O)OCC1c2ccccc2-c2ccccc21 the results were BJeLR viability inactive, SARS 3CLpro inh inactive, RN4220 kill inactive, PfHsp40 yeast inactive and ugtP null kill inactive.
For O=C(COC(=O)c1ncc(Cl)c(Cl)c1Cl)NCCc1ccccc1 the results were BJeLR viability inactive, RN4220 kill inactive, PfHsp40 yeast inactive and ugtP null kill inactive.
Screening CCOc1ccc(NCc2ccccc2OCc2cccc(F)c2)cc1 returned BJeLR viability inactive, SARS 3CLpro inh inactive, RN4220 kill inactive, PfHsp40 yeast inactive and ugtP null kill 92.
For O=C(NNC(=S)Nc1cccc(C(F)(F)F)c1)c1ccc(Cl)cc1Cl the results were BJeLR viability inactive, SARS 3CLpro inh inactive, RN4220 kill inactive, PfHsp40 yeast 36 and ugtP null kill inactive.
C[C@@H]1O[C@@H](O[C@H]2C[C@@H](O)[C@]3(CO)[C@H]4[C@H](O)C[C@]5(C)[C@@H](C6=CC(=O)OC6)CC[C@]5(O)[C@@H]4CC[C@]3(O)C2)[C@H](O)[C@H](O)[C@H]1O was read as BJeLR viability 80.4, SARS 3CLpro inh inactive and PfHsp40 yeast inactive.
Screening COc1cc(-c2nnc(COC(=O)c3nn(CC(C)C)c(=O)c4ccccc34)o2)cc(OC)c1OC returned BJeLR viability inactive, RN4220 kill inactive, PfHsp40 yeast inactive and ugtP null kill inactive.
`Cc1ccc2c(c1)S/C(=C/c1ccc[n+](CCO)c1)N2C` gave BJeLR viability inactive, SARS 3CLpro inh inactive, RN4220 kill inactive, PfHsp40 yeast inactive and ugtP null kill inactive.
Screening CC(=O)Oc1c(Sc2ccccc2[N+](=O)[O-])c(C)nn1C(C)(C)C returned SARS 3CLpro inh inactive, RN4220 kill inactive, PfHsp40 yeast 42 and ugtP null kill inactive.
For CC(C)(C)NC(=O)NC(=O)CSc1ccc(S(=O)(=O)N2CCOCC2)cn1 the results were RN4220 kill inactive, PfHsp40 yeast inactive and ugtP null kill inactive.

Source: PubChem BioAssay (several laboratories)
